For four molecules, normalized growth results are on record in PubChem BioAssay AID1159580 (chemical genetic matrix, 2015).

The assay can be described thus: chemical genetic growth profiling, strain panel (AID 1159580).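 Also: tested at 20 µM; growth read once vehicle control cultures reached saturation at 30 °C; 1 = growth at the plate median or of vehicle wells; lower values mean less growth of the strain.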 The note with it: growth OD.
Setting [1] is: S. cerevisiae deletion strains, locus YAL013W, strain DEP1, hits give low values.
Where [2] appears, read: S. cerevisiae deletion strains, locus YAL040C, strain CLN3, hits give low values.
[3] abbreviates: S. cerevisiae deletion strains, locus YCL061C, strain MRC1 (second series), hits give low values.
Setting [4] is: S. cerevisiae deletion strains, locus YDR150W, strain NUM1, hits give low values.
The mark [5] stands for this setting: S. cerevisiae deletion strains, locus YDR363W, strain ESC2, hits give low values.
The mark [6] stands for this setting: S. cerevisiae deletion strains, locus YER002W, strain NOP16, hits give low values.
The mark [7] stands for this setting: S. cerevisiae deletion strains, locus YJR075W, strain HOC1, hits give low values.
[8] abbreviates: S. cerevisiae deletion strains, locus YMR307W, strain GAS1, hits give low values.
[9] abbreviates: S. cerevisiae deletion strains, locus YNL153C, strain GIM3, hits give low values.
[10] abbreviates: S. cerevisiae deletion strains, locus YNL175C, strain NOP13, hits give low values.
The mark [11] stands for this setting: S. cerevisiae deletion strains, locus YNL197C, strain WHI3, hits give low values.
[12] abbreviates: S. cerevisiae deletion strains, locus YNL224C, strain SQS1, hits give low values.
The mark [13] stands for this setting: S. cerevisiae deletion strains, locus YOR083W, strain WHI5 (second series), hits give low values.
[14] abbreviates: S. cerevisiae deletion strains, locus YPL055C, strain LGE1, hits give low values.
Where [15] appears, read: S. cerevisiae deletion strains, locus YPL241C, strain CIN2, hits give low values.
Where [16] appears, read: S. cerevisiae deletion strains, locus YGR078C, strain PAC10, hits give low values.
Where [17] appears, read: S. cerevisiae deletion strains, locus YNL322C, strain KRE1, hits give low values.
[18] abbreviates: S. cerevisiae deletion strains, locus YBR229C, strain ROT2, hits give low values.
The mark [19] stands for this setting: S. cerevisiae deletion strains, locus YCL061C, strain MRC1, hits give low values.
[20] abbreviates: S. cerevisiae deletion strains, locus YDL101C, strain DUN1, hits give low values.
[21] abbreviates: S. cerevisiae deletion strains, locus YDL134C, strain PPH21, hits give low values.
Setting [22] is: S. cerevisiae deletion strains, locus YEL061C, strain CIN8, hits give low values.
[23] abbreviates: S. cerevisiae deletion strains, locus YHR030C, strain SLT2, hits give low values.
Where [24] appears, read: S. cerevisiae deletion strains, locus YHR087W, strain rtc3, hits give low values.
[25] abbreviates: S. cerevisiae deletion strains, locus YJR043C, strain POL32, hits give low values.
The mark [26] stands for this setting: S. cerevisiae deletion strains, locus YKL190W, strain CNB1, hits give low values.
The mark [27] stands for this setting: S. cerevisiae deletion strains, locus YLR039C, strain RIC1, hits give low values.
The mark [28] stands for this setting: S. cerevisiae deletion strains, locus YLR058C, strain SHM2 (second series), hits give low values.
[29] abbreviates: S. cerevisiae deletion strains, locus YLR085C, strain ARP6, hits give low values.
The mark [30] stands for this setting: S. cerevisiae deletion strains, locus YLR262C, strain YPT6, hits give low values.
Setting [31] is: S. cerevisiae deletion strains, locus YML094W, strain GIM5, hits give low values.
Where [32] appears, read: S. cerevisiae deletion strains, locus YMR219W, strain ESC1, hits give low values.
The mark [33] stands for this setting: S. cerevisiae deletion strains, locus YMR263W, strain SAP30, hits give low values.
Where [34] appears, read: S. cerevisiae deletion strains, locus YNL298W, strain CLA4 (second series), hits give low values.
Setting [35] is: S. cerevisiae deletion strains, locus YNR030W, strain Alg12, hits give low values.
Setting [36] is: S. cerevisiae deletion strains, locus YPR135W, strain CTF4, hits give low values.
Where [37] appears, read: S. cerevisiae strains, strain wild type, hits give low values.

The whole screen tested about 5,500 compounds, of which about 2,000 (36%) were called active. Another 18% or so got no clear call; they are omitted. The list shows a part of the results. Values without a mark were called inactive. Rule as the data show it: active = normalized growth mostly below about 0.91 (no sharp cut-off); inconclusive = no clear call, values can overlap the other calls; inactive = mostly above about 0.92.

Turning to `COC1(C2=NCCN2)COc2ccccc2O1` (stereo not drawn), the normalized growth is, setting by setting: under setting [1], 1; under setting [2], 1.01; under setting [3], 1.01; under setting [4], 1.02; under setting [5], 0.995; under setting [6], 1. In addition, the normalized growth runs as follows: under setting [7], 1.01; under setting [8], 0.998; (S. cerevisiae deletion strains, locus YNL128W, strain TEP1, hits give low values) 0.995; under setting [9], 1.03; under setting [10], 1; under setting [11], 1.01. Besides, the normalized growth is 1.01 under setting [12], 1.02 under setting [13], 0.996 under setting [14] and 1.01 under setting [15].

`Nn1nnc2ccccc21`: the normalized growth runs as follows: under setting [1], 1.01; under setting [2], 1.02; under setting [3], 1.01; under setting [5], 1; under setting [6], 1.01; under setting [16], 1.01. Moreover, the normalized growth was 0.991 under setting [10]; 1.01 under setting [11]; 0.998 under setting [12]; 1.02 under setting [17]; 0.998 under setting [13]; 1.02 under setting [14].

For the molecule `FC(F)(F)c1cc(NC2=NCCN=C(Nc3cc(C(F)(F)F)cc(C(F)(F)F)c3)SS2)cc(C(F)(F)F)c1`, the normalized growth runs as follows: under setting [1], 1.01; under setting [18], 1.01; under setting [19], 0.997; under setting [20], 0.993; under setting [21], 0.999; under setting [4], 1.04. In addition, the normalized growth under setting [22] was 1; the normalized growth under setting [16] is 1; the normalized growth under setting [23] is 0.952; the normalized growth under setting [24] is 0.997; the normalized growth under setting [25] was 0.993; the normalized growth under setting [7] was 0.989. In addition, the normalized growth runs as follows: under setting [26], 1.01; under setting [27], 0.977; under setting [28], 1.01; under setting [29], 0.978; under setting [30], 0.979; under setting [31], 0.975. The normalized growth was 1 under setting [32]; 1.02 under setting [33]; 0.916 under setting [8]; 1.02 under setting [9]; 1.01 under setting [34]; 1 under setting [17]. For the same molecule, the normalized growth was 0.988 under setting [35]; 1.05 under setting [14]; 0.99 under setting [15]; 0.95 under setting [36]; 1.01 under setting [37].

For `N#CCCNc1cc(C(F)(F)F)cc(C(F)(F)F)c1`, the normalized growth under setting [1] is 0.98; the normalized growth under setting [18] was 0.985; the normalized growth under setting [19] was 0.96; the normalized growth under setting [20] was 0.986; the normalized growth under setting [21] was 0.99; the normalized growth under setting [4] is 0.96. Also, the normalized growth under setting [22] was 0.975; the normalized growth under setting [16] is 0.947; the normalized growth (S. cerevisiae deletion strains, locus YGR229C, strain SMI1, hits give low values) is 0.981; the normalized growth under setting [23] is 0.867; the normalized growth under setting [24] is 0.989; the normalized growth (S. cerevisiae deletion strains, locus YJL187C, strain SWE1, hits give low values) was 0.986. Further, the normalized growth under setting [25] is 0.97; the normalized growth under setting [7] is 0.883 (active); the normalized growth under setting [26] is 0.981; the normalized growth under setting [27] was 0.848; the normalized growth under setting [28] is 1.01; the normalized growth under setting [29] was 0.837. For the same molecule, the normalized growth reads like this: under setting [30], 0.844; under setting [31], 0.918; under setting [32], 0.987; under setting [33], 0.991; under setting [8], 0.903; under setting [9], 0.96. Besides, the normalized growth was 0.954 under setting [34]; 0.957 under setting [17]; 0.902 under setting [35]; 0.893 under setting [14]; 0.947 under setting [15]; 0.801 under setting [36]. The normalized growth under setting [37] was 0.991.
